Results with a measured potency or affinity are listed apart. Active and inactive are the calls of the source.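 Rule for the calls: active = viability loss whose fitted half-maximal concentration is at most twice the top valid tested dose; inconclusive = flat curve with 30 to 70% loss, or poor fit; inactive = the rest.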
experiment: HepG2 cell cytotoxicity, dose response, cytotoxicity control, ATP luminescence, cherry-pick, set 6 (AID 1053125); conditions: HepG2 viability, ATP luminescence (CellTiter-Glo), 72 h; series mostly up to 26 µM;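 note: negative values mean loss of viability signal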

SMILES | outcome
CCC(Sc1nc(N)c(NC(=O)c2ccc(OC)cc2)c(=O)[nH]1)C(=O)O (stereo unspecified) | inactive
CCN(CC)CCNC(=O)c1sc2nc(-c3ccccc3)cn2c1C | inactive
CCN(CC)CCCNc1nc(C)cc(COC)c1C#N | inactive
O=C(c1cccc(Cl)c1)N1CCC(=O)N(C(COCc2ccccc2)Cc2ccccc2)CC1 (stereo unspecified) | inactive
C=CCn1c(=N)c(C#N)cc2c(=O)n3ccccc3nc21 | inactive
C/C(=N\NC(=O)CC#N)c1cc2ccc(O)cc2oc1=O | inactive
Nc1ccc2nc(-c3ccccc3)cnc2c1 | inactive
Cc1ccc(S(=O)(=O)Nc2ccc(Nc3ccccc3)cc2)cc1 | inactive
N#Cc1c(NCCCO)nc(NCc2ccccc2)c2c1CCN(Cc1ccccc1)C2 | inactive
Cc1cccn2c(=O)c3cc(C(=O)NCCc4ccccc4)c(=N)n(CCCn4ccnc4)c3nc12 | inactive
Cc1ccc(-c2nc3ccsc3c(=O)[nH]2)cc1 | inactive
CCOC(=O)c1c(C)n(C)c2ccc(OCC(O)CN3CCC(C)CC3)cc12 (stereo unspecified) | inactive
COc1ccc(S(=O)(=O)Cc2ccc(C(=O)N3CCN(Cc4ccccc4)CC3)o2)cc1 | inactive
Cc1nc(CCNC(=O)Cc2ccc(Cl)cc2)cs1 | inactive
O=C(CCCN1C(=O)CSc2ncccc21)N1CCN(Cc2ccccc2)CC1 | inactive
NC(=O)c1c(NC(=O)Cc2ccccc2)sc2c1CCN(Cc1ccccc1)C2 | inactive

Reference: PubChem BioAssay AID1053125 (Broad Institute, 2014)
